Screening results deposited in PubChem BioAssay by several laboratories.
This is a sample that favours compounds with a hit; in the whole collection about 4.1% have one here.
PolyA inh – polyadenylation inhibitors in yeast reporter cells, primary screen, luminescence, S. cerevisiae. S. cerevisiae SKY197-pL101 polyadenylation reporter, beta-gal luminescence; efflux-impaired pdr1/pdr3 knockout yeast; score 100 = 6 SD above DMSO. activity score, % at 12 µM. 300,000 tested, 0.02% active;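 active means lowest replicate activity score at least 50, where 100 means six control SD above control mean; inconclusive means lowest score under 50 but half or more replicates reach 50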;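 further: yeast exposed to compound for 9 h at 30 °C; higher score means more reporter readthrough which indicates perturbed polyadenylation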
IDE cell inh – human IDE inhibitors in live cells, primary screen, fluorescence polarization, HEK cells, FAbetaB substrate; FAbetaB cleavage; 320,000 tested, 0.41% active; Insulin-degrading enzyme (Homo sapiens), P14735; AID 434962, 2010; inhibition, % at 5.59 µM;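 active means percent inhibition above the average of all tested compounds plus 3 SD, set per screening campaign, cut at about 16% in these data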;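 further: IDE supplied by intact live HEK cells; FP after avidin binding of uncleaved biotin substrate so inhibition keeps polarization high; 0% = DMSO wells and 100% = 60 µM reference IDE inhibitor Ii1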
CaV13 FRET inh – Disruptors of the CACNA1D IQ motif to Ca2+-dependent inactivation inhibitor domain association, primary screening, Förster resonance energy transfer in intact living …; HEK cells, CFP/YFP FRET ICDI-IQ, plate reader, 10 min; percent FRET-ratio fall versus neutral wells; inhibition, % at 12.3 µM; 340,000 tested, 0.098% active;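 active means mean replicate inhibition of at least 30% and at least 1% of replicates passing that level; inconclusive means only one of the two criteria is met; inactive means neither criterion is met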;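 further: 0% = median of the neutral control wells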
M18AAP inhibitor – PfM18AAP inhibitors, malaria aminopeptidase, primary screen, biochemical, QFRET, recombinant enzyme; M18 aspartyl aminopeptidase (Plasmodium falciparum 3D7); H-Glu-NHMec fluorogenic cleavage; inhibition, % at 7.35 µM; 290,000 tested, 1.2% active; AID 1822, 2009;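 active means inhibition above the campaign mean inhibition over all tested compounds plus 3 SD, cut at about 28% in these data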;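 further: 0% = plate median of test compound wells and 100% = 2 mM ZnCl2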
ALR inh – inhibitors of human ALR sulfhydryl oxidase, primary screen, biochemical, H2O2 detection, HRP-luminol luminescence, single point; AID 485317, 2010; FAD-linked sulfhydryl oxidase ALR (Homo sapiens), P55789; purified ALR, DTT oxidation; 290,000 tested, 3.8% active; inhibition, % (concentration not given with the values);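 active means mean replicate inhibition above about 79%, with every replicate also reaching it, limit read from the data; inconclusive means only one of the two criteria met; inactive means mean below limit and not every replicate reaching it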
Target sequence (P55789 whole entry, looked up): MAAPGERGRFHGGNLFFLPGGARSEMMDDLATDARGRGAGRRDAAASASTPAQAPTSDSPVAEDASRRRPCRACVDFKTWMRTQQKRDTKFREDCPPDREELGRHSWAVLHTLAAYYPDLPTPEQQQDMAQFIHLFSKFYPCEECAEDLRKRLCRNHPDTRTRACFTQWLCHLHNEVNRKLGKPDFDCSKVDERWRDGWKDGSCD
IDE act – human IDE activators in live cells, primary screen, fluorescence polarization, HEK cells, FAbeta-B substrate; Insulin-degrading enzyme (Homo sapiens), P14735; FAbeta-B cleavage; 0% vehicle, 100% cell-free pure enzyme wells; activation, % at 5.96 µM; 340,000 tested, 0.073% active;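 active means activation above the mean of all tested compounds plus 3 SD, set per screening campaign, cut at about 17% in these data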
Active calls of the source: *; ? = inconclusive; . = no result given.

SMILES	PolyA inh	IDE cell inh	CaV13 FRET inh	M18AAP inhibitor	ALR inh	IDE act
Cn1c(-c2ccco2)n[nH]c1=S	0.8	10.2	-7.0	-3.7	16.9	0.1
CC1CCc2c(sc3ncnc(SCC(=O)Nc4ccc(C(=O)O)cc4)c23)C1 (stereo unspecified)	-13.8	-3.7	-5.1	2.1	22.0	0.0
CC1CN(c2nc3c(c(=O)n(C)c(=O)n3C)n2Cc2c(F)cccc2Cl)CC(C)O1 (stereo unspecified)	17.0	1.9	.	3.0	1.8	-0.9
CCOc1ccc(/C=N/NC(=O)C(OC)c2ccccc2)cc1 (stereo unspecified)	1.5	-3.4	2.4	2.6	-6.9	-3.2
O=C(CSc1nnc(CNC(=O)c2ccco2)o1)Nc1nc2ccccc2s1	17.4	2.1	-5.2	29.2*	-7.7	3.7
OC(CN1CCCCC1)Cn1c2ccccc2c2cc(Br)ccc21 (stereo unspecified)	-5.0	4.3	-20.9	10.1	-22.6	-5.0
CCc1ccc(C(=O)CSc2ncn[nH]2)cc1	9.1	0.1	-3.5	28.1*	53.7	2.5
O=C(C1CC=CCC1)N1CCN(S(=O)(=O)c2ccc(F)cc2)CC1 (stereo unspecified)	.	.	-4.8	.	.	2.1
COc1cc(/C=N/Nc2nc(=O)[nH]nc2C)cc(OC)c1O	-3.3	0.5	2.0	18.5	93.2*	8.9
O=C(OCc1ccccc1)/C(=C/c1cccc([N+](=O)[O-])c1)NC(=O)c1ccco1	6.9	-6.8	-3.5	-5.1	3.7	4.9
O=C(Cc1ccccc1)NCC(=O)OCC(=O)c1ccccc1Cl	-1.1	-3.3	-4.4	0.6	77.1*	-0.4
CCCCC(=O)Nc1ccc2c(c1)nc1n2CCSC1	6.3	0.3	-11.7	-12.8	98.9*	2.1
COCCCNC(=S)NCCc1ccc(F)cc1	5.9	-3.9	-2.3	6.2	5.5	0.0
O=C(NCC(c1ccco1)N1CCc2ccccc21)c1ccccc1 (stereo unspecified)	13.5	-5.3	-6.5	.	95.5*	-3.9
COCCCOc1cc(NCc2ccccc2)c2ncn(C(C)C)c2c1	.	1.2	122.4*	.	44.1	3.9
COc1ccc(-c2noc(CSc3nc(N)c(-c4ccccc4)c(=O)[nH]3)n2)cc1OC	4.0	2.2	-6.7	-3.6	99.5*	0.2
O=C(COc1ccc2ccccc2c1)Nc1ccccc1C(=O)O	-11.4	6.1	-3.5	5.5	-3.3	-5.5
O=C(O)C12C[C@H]3C[C@@H](C1)CC(n1ncc(N4CCN(c5ccccc5)CC4)c(Cl)c1=O)(C3)C2	14.9	-0.9	-5.9	-5.4	98.2*	5.1
COc1cc(/C=N/n2nnnc2N)ccc1OCc1c(C)no[n+]1[O-]	27.0	1.4	-4.3	-3.3	-14.4	5.2
CCc1noc2cc(-c3ccccc3)n(C)c(=O)c12	.	.	-4.6	.	.	.
Cc1ccc(-c2cn3c(n2)SCC3)cc1	-2.3	1.0	-1.6	-3.6	98.5*	-2.1
O=C(c1ccc(Cn2cnnn2)cc1)N1CCCC(Nc2ccc(F)cc2)C1 (stereo unspecified)	-6.0	-4.3	-6.4	9.2	65.0	1.3
CC(=O)Nc1c(O)nc(SCC(=O)Nc2ccc(C(C)=O)cc2)[nH]c1=O	5.8	1.4	-8.3	1.1	98.4*	1.8
CCn1c(=O)cc(C(F)(F)F)[nH]c1=S	10.2	-5.0	5.1	-1.7	-2.0	9.0
CC(=O)Nc1ccc(-c2ccnc3c2CC(C(=O)Nc2ccccc2)O3)cc1 (stereo unspecified)	.	.	-4.2	.	.	.
SMILES	PolyA inh	IDE cell inh	CaV13 FRET inh	M18AAP inhibitor	ALR inh	IDE act
O/N=C(\CN1CCCCC1)c1ccccc1	-3.0	1.5	-3.4	-8.1	3.5	1.3
CCn1c(-c2cc(Br)ccc2O)n[nH]c1=S	-3.5	-3.8	-9.4	18.4	98.1*	-6.9
COc1ccc(OC)c(NC(=O)NCCN2CCN(c3ccccc3)CC2)c1	-18.3	-1.1	-20.0	-17.2	?	1.9
CCCC(=O)Nc1sc2c(c1C(=O)Nc1ccccn1)CCCC2	-28.9	-0.6	0.6	3.9	96.8*	5.1
COc1cc(C(=O)O)c2c(c1C)OC(=O)c1c(C)cc(O)c(C=O)c1O2	0.2	8.8	.	.	98.6*	1.5
O=C(COc1ccc(F)cc1)N(Cc1ccco1)C1CCS(=O)(=O)C1 (stereo unspecified)	-7.1	3.8	-13.1	-3.0	-6.6	6.0
O=C(CSc1ccc(Cl)cc1)Nc1ccc(N2CCN(C(=O)c3ccco3)CC2)cc1	1.2	5.8	.	2.6	-16.1	1.6
O=C(NC1CCCC1)C(=O)N(c1ccccc1F)C(C(=O)NCC1CCCO1)c1cccs1 (stereo unspecified)	7.2	10.9	-6.9	1.2	-0.7	0.5
CC(=O)Nc1ccc(NCc2ccc(C)s2)cc1	4.1	-1.8	-3.9	0.4	96.4*	4.6
Cc1cc2c(nc1C)CCCN2S(=O)(=O)c1ccc(C#N)cc1	.	.	-4.3	.	.	.
COc1cc(OC)c(S(=O)(=O)NC(C)C)cc1C(=O)O	20.7	1.6	-2.3	-10.3	-8.1	-2.5
O=C(O)c1ccccc1-c1nc(-c2ccccc2)c(-c2ccccc2)[nH]1	4.7	1.6	-4.8	-4.6	25.7	-1.5
C=CCn1c(C)cc(C(=O)CSc2ccc(NC(C)=O)cc2)c1C	-0.5	1.9	.	1.0	97.6*	5.4
C=CCn1c(=S)[nH]c2scc(-c3ccc(C)o3)c2c1=O	-18.1	-7.5	-0.9	-67.8	98.5*	-6.5
CCCN1CCN(C(=O)CCc2nnc3ccc(N4CCN(c5cccc(OC)c5)CC4)nn23)CC1	10.9	2.9	-10.9	-1.7	98.6*	0.9
COc1cc(C(=O)NCC(c2ccco2)N2CCc3ccccc32)cc(OC)c1OC (stereo unspecified)	-3.2	0.6	-5.5	.	92.8*	-1.6
COc1cccc(-c2nc(CS(=O)(=O)CC(=O)NCCCN3CCOCC3)c(C)o2)c1	8.6	1.7	-4.5	-10.3	98.6*	-5.5
Cc1ccc(C2Nc3ccccc3NC3=C2C(=O)OC(C)C3)cc1 (stereo unspecified)	-9.4	1.0	-5.1	-7.5	99.2*	6.3
O=[N+]([O-])c1cc(S(=O)(=O)N2CCCCCC2)ccc1F	.	-3.3	-1.6	-9.7	97.4*	4.2
COC(=O)C1=C(C)N(Cc2ccccc2C(F)(F)F)C(=NCc2ccc3c(c2)OCO3)NC1c1ccccc1 (stereo unspecified)	.	.	-2.5	.	.	.
